We go through 25 compounds from ChEMBL document CHEMBL4296183, “CO-ADD screening of NIH NCI Natural Product Set III” (2020).

Measured potencies and affinities stand elsewhere.

The test relates to Cryptococcus neoformans. As to conditions: Concentration 20 uM; ASSAY_TEST Inhibition of Fungal Growth; detection method Resazurin; Absorption (OD600-OD570); plate type 384well; NBS; CORNING #3640. (Resazurin is reduced to fluorescent resorufin, in cell work by metabolically active cells.)
Take `CC(=O)Oc1ccc2ccc(=O)oc2c1OC(C)=O`: the Inhibition (in general, the drop in the measured response relative to a control, in per cent) is -4.56%.

For `CCC1OC(=O)C(C)C(OC2CC(C)(O)C(O)C(C)O2)C(C)C(O)C(C)(O)CC(C)C(=O)C(C)C(O)C1C` (stereo not given), the Inhibition was -12.63%.

Take `COc1cc([C@@H]2c3cc4c(cc3[C@@H](OC3OC5CO[C@@H](c6cccs6)OC5C(O)C3O)[C@H]3COC(=O)[C@H]23)OCO4)cc(OC)c1O` (stereo not given in full): the Inhibition was -9.1%.

Turning to `O=c1oc2cc(O)ccc2c2oc3cc(O)ccc3c12` [COUMESTROL], the Inhibition is reported as 17.46%.

For `CC1(C)CCCC2(C)C3=C(CCC12)C(=O)OC3` (stereo not given), the Inhibition is -15.17%.

As for `CC[C@]1(O)C[C@H]2CN(CCc3c([nH]c4ccccc34)[C@@](C(=O)OC)(c3cc4c(cc3OC)N(C=O)[C@H]3[C@@](O)(C(=O)OC)[C@H](OC(C)=O)[C@]5(CC)C=CCN6CC[C@]43[C@@H]65)C2)C1.O=S(=O)(O)O` [VINCRISTINE SULFATE], the Inhibition was -1.83%.

Take `CC(=O)CCCCn1c(=O)c2c(ncn2C)n(C)c1=O` [PENTOXIFYLLINE]: the Inhibition was -13.02%.

`CN1CCc2cc3c(cc2C(=O)Cc2ccc4c(c2C1)OCO4)OCO3.Cl` [PROTOPINE HYDROCHLORIDE]: the Inhibition is -6.39%.

As for `O=c1oc2c(O)c(O)cc3c(=O)oc4c(O)c(O)cc1c4c23` [ELLAGIC ACID], the Inhibition was -7.36%.

Regarding `COc1ccc2c(c1OC)C(=O)O[C@@H]2[C@H]1c2c(cc3c(c2OC)OCO3)CCN1C` [NOSCAPINE], the Inhibition is -6.69%.

Turning to `CCCCCc1cc(O)cc2c1Oc1cc(O)cc(C(=O)CCCC)c1C(=O)O2`, the Inhibition is -14.32%.

With `COC(=O)C1C(O)CCC2CN3CCc4c([nH]c5ccccc45)C3CC21` (stereo not given), the Inhibition is on record as -9.85%.

For `COc1ccc(C2CC(=O)c3c(O)cc(OC4OC(CO)C(O)C(O)C4OC4OC(C)C(O)C(O)C4O)cc3O2)cc1O` (stereo not given), the Inhibition is listed as -13%.

For the compound `CC1(C)CC23C4COC(=O)C2CCC1C3CC4=O` (stereo not given), the Inhibition is reported as -8.62%.

Turning to `CC1(C)C(=O)N2c3ccccc3C3(CC(N4C(=O)c5ccccc5C4=O)C(=O)O3)C2N1C(=O)OCc1ccccc1` (stereo not given), the Inhibition is reported as -12.3%.

Turning to `COC(=O)NC1C(C)OC(OC2C/C=C(/C)C3C=CC4C(OC5CC(OC6CCC(OC7CC(O)C(OC8CCC(O)C(C)O8)C(C)O7)C(C)O6)C(OC(C)=O)C(C)O5)C(C)CC(C)C4C3(C)/C(O)=C3/C(=O)OC4(CC(C=O)=CC(O)C4/C=C\2C)C3=O)CC1(C)[N+](=O)[O-]` (stereo not given), the Inhibition is -14.96%.

With `C=C1C(=O)O[C@@H]2[C@H]3O[C@]3(C)CC/C=C(\C)CC[C@@H]12`, the Inhibition is on record as -8.82%.

In the case of `CC(C)=CC(=O)OC1C2C(C)C(=O)OC2C(O)C(C)C2C=CC(=O)C21C` (stereo not given), the Inhibition is -5.72%.

Regarding `COc1cc2c(c(OC)c1OC)-c1ccc(OC)c(=O)cc1[C@@H](NC(C)=O)CC2` [COLCHICINE], the Inhibition is listed as -9.86%.

`COC(=O)[C@@H]1[C@H]2C[C@@H]3c4[nH]c5ccccc5c4CCN3C[C@@H]2CC[C@@H]1O`: the Inhibition is given as -8.25%.

On to `COc1cc(C)c2c(c1C=O)Oc1c(c(C)c(O)c3c1C(O)OC3=O)OC2=O` (stereo not given) [STICTIC ACID], for which the Inhibition is -12.08%.

For the compound `C[C@@H]1C(=O)C[C@H]2C(C)(C)CCC[C@]2(C)[C@@]1(O)CCc1ccoc1`, the Inhibition is -4.02%.

As for `CCC1NC(=O)C(NC(=O)c2ncccc2O)C(C)OC(=O)C(c2ccccc2)NC(=O)C2CC(=O)CCN2C(=O)C(Cc2ccccc2)N(C)C(=O)C2CCCN2C1=O` (stereo not given), the Inhibition is recorded as -7.49%.

`COC(=O)C1C2CC3c4[nH]c5cc(OC)ccc5c4CCN3CC2CC(OC(=O)CCc2cc(OC)c(OC)c(OC)c2)C1OC` (stereo not given): the Inhibition is -8.83%.

Consider `COc1ccc2c(c1)O[C@H]1c3ccc(O)cc3OC[C@@H]21`, for which the Inhibition was -18.12%.
